Reference: PubChem BioAssay AID1851 (National Center for Advancing Translational Sciences (NCATS), 2009)
Values joined by “and” are separate entries in the source; they are usually repeats but may differ in a detail not shown here. Equal entries are not always repeated. In all, about 16,000 compounds went through this assay and about 2,600 (16%) were called active. Another 20% or so got no clear call; they are omitted. These entries were drawn from the full list. Unmarked numbers belong to inactive results. Calls come from the whole dose curve; as a rule, active = well fitted curve in the direction sought with a large enough effect; inconclusive = small, poorly fitted or top-dose-only effect, or effect the other way; inactive = no such curve, though single readings can be large or run the other way.
% is set by controls: 0 for no effect and ±100 for the full control effect.

The compounds below were run against Cytochrome P450 2D6 (Homo sapiens) (UniProt P10635) (assay: Cytochrome panel assay with activity outcomes). Details: recombinant CYP, pro-luciferin dealkylation, luminescence, p450-cyp2d6; series mostly up to 57.1 µM.
Cytochrome P450 2D6 (Homo sapiens), sequence (P10635 whole entry, looked up): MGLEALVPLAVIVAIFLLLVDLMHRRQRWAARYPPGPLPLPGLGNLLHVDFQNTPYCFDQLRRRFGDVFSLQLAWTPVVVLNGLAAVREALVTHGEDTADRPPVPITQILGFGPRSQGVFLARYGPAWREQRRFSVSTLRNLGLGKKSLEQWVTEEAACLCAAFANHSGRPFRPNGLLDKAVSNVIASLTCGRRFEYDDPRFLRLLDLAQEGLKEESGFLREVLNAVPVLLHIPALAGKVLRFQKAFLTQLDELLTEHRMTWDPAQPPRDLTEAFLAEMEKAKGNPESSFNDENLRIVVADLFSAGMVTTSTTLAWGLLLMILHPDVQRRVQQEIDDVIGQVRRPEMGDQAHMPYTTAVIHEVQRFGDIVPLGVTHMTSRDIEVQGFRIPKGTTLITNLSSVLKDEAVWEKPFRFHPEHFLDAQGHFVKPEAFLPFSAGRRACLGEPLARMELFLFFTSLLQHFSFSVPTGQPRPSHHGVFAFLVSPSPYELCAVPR
For `O=C(CC1CCCCC1)N1CCC(c2nc(-c3ccc(S(=O)(=O)N4CCCC4)cc3)no2)CC1`, the AC50 was “inactive”. For `COc1ccccc1CNc1ncncc1-c1ccccc1C`, the AC50 was 10 µM (active). In the case of `CSc1n[nH]c(-c2sccc2OCc2ccc(C)cc2)n1`, the AC50 is reported as “inactive”. With `COC(=O)N1CCC2(CC1)CN(C(=O)Nc1ccc(OC)cc1)C2` the AC50 was “inactive”. In the case of `C[C@@H](C(=O)Nc1ccc2ccccc2c1)[C@@H]1C[C@@]1(C)[C@@H](NC(=O)c1cnccn1)c1ccccc1`, the AC50 is reported as “inactive”. For `Cn1c(Cc2cccc3ccccc23)nnc1SCC(=O)N1CCN(c2ccccc2)CC1`, the AC50 was “inactive”. With `COc1ccccc1NC(=O)Cn1cncc1-c1ccc([N+](=O)[O-])cc1` the AC50 was “inactive”. `CCc1cc2c(NCCO)ncnc2s1` was tested, and the AC50 was “inactive”. `Cc1nc2cc(NC(=O)CSc3nc4c(C)cccc4cc3C#N)ccc2s1` was tested, and the AC50 was “inactive”. `COCCn1c(=O)c(-c2cccs2)nc2cnc(N3CCNCC3)nc21` was tested, and the AC50 was “inactive”. `COc1ccc2[nH]cc(CCNc3ncnc4ccc(-c5ccc6c(c5)OCO6)cc34)c2c1` was tested, and the AC50 was 2.51 µM (active). With `CCOC(=S)NC(=O)c1sc2ccccc2c1Cl` the AC50 was “inactive”. With `CCCS(=O)(=O)N1CCCC(C(=O)NCc2cccnc2)C1` (centres undefined) the AC50 was “inactive”. For `N#C/C(=C\c1ccc(Oc2ccc(C(F)(F)F)cc2[N+](=O)[O-])cc1)c1nc2ccccc2[nH]1`, the AC50 was “inactive”. Compound `C[C@@H]1O[C@H]2C3=C(C(=O)[C@H]4O[C@@H]4[C@H]3O)[C@@H]1[C@@H]1[C@@H](C)OC=C3[C@H](O)[C@H]4O[C@@H]4/C(=N\OCc4ccccc4)[C@]312` has an activity, negative = inhibition of -8.47% [at 11.4 µM]. In the case of `O=C(Nc1ccccc1N1CCN(C(=O)c2ccc(Cl)cc2)CC1)c1cc(Br)ccc1Cl`, the AC50 is reported as “inactive”. For `Cc1c(Cl)cccc1NC(=O)c1ccc(-n2ccnc2)nc1`, the AC50 was 0.0316 µM (active). For `CCCn1nc(Oc2nc(NCC)nc(NCC)n2)ccc1=O`, the AC50 was “inactive”. `COc1ccc(C(=O)Nc2ccc(Cl)cc2C(=O)NCCN2CCOCC2)cc1` was tested, and the AC50 was 1.26 µM (active). `O=C(O)C[C@H](Cc1ccccc1)C(=O)O` was tested, and the activity, negative = inhibition was 6.15% [at 11.4 µM]. For `CCc1ccc(N2C(=O)c3ccc4c5c(ccc(c35)C2=O)CC4)cc1`, the AC50 was “inactive”. `Cc1ccc(C(=O)Nc2ccc(N3CCOCC3)nc2)cc1` was tested, and the AC50 was “inactive”. In the case of `COc1cc(C2C(=O)N(C3CCCC3)CC(=O)N2Cc2ccco2)ccc1OC(C)C` (centres undefined), the AC50 is reported as “inactive”. In the case of `CCN1C(=O)[C@H]2[C@H]3[C@H](O)[C@H](O)C/C(=N/O[C@@H]4O[C@H](COC(C)=O)[C@@H](OC(C)=O)[C@H](OC(C)=O)[C@H]4OC(C)=O)[C@@H]3CC[C@@H]2C1=O`, the AC50 is reported as 3.98 µM (active). `CCCCCCC(C)n1cc(C(C)=O)c(=O)[nH]c1=O` (centres undefined) was tested, and the AC50 was “inactive”. For `N[C@H](C(=O)O)[C@@H]1C[C@@H]1C(=O)O`, the AC50 was “inactive”. In the case of `Nc1nnnn1/N=C\c1ccc(Cl)c([N+](=O)[O-])c1`, the AC50 is reported as “inactive”. For `O=C(O)C1=CCCNC1`, the AC50 was “inactive”. With `COc1ccc(OC)c(NC(=O)c2cc3n(n2)C(C(F)(F)F)CC(c2ccc4c(c2)OCO4)N3)c1` (centres undefined) the AC50 was “inactive”. In the case of `Fc1ccc(-c2[nH]ncc2-c2nnnn2-c2ccccc2)c(F)c1`, the AC50 is reported as “inactive”. In the case of `Cc1cc(=O)n2c3ccccc3n(CC(O)CN3CCCCC3)c2c1C#N` (centres undefined), the AC50 is reported as 8.91 µM (active). For `CCOc1ccc(/C=N/Nc2nc(N3CCCC3)nc(N3CCCC3)n2)cc1OC`, the AC50 was “inactive”. `COc1ccc(NS(=O)(=O)c2cc(-c3nnnn3C)ccc2OC)cc1` was tested, and the AC50 was “inactive”. For `O=S1(=O)C=C(Oc2ccc3ccccc3c2)c2ccccc21`, the AC50 was “inactive”. With `CCn1c(Cc2ccccc2)nnc1SCC(=O)NC(C)(C)C` the AC50 was “inactive”. With `Cc1c(NC(=O)CN2C(=O)C3C4C=CC(C4)C3C2=O)c(=O)n(-c2ccccc2)n1C` (centres undefined) the AC50 was “inactive”. With `CN1CCN(c2ccc([N+](=O)[O-])cc2C(=O)N2CCOCC2)CC1` the AC50 was “inactive”. In the case of `CS(=O)(=O)Nc1cccc(-c2ccc3ncnc(NC4CC4)c3c2)c1`, the AC50 is reported as “inactive”. `CC(=O)NC(NC(C)=O)c1ccc(Br)cc1` was tested, and the AC50 was “inactive”. In the case of `O=C(NCC(=O)N(c1ccccc1)C(C(=O)NC1CCCC1)c1cccnc1)c1cccs1` (centres undefined), the AC50 is reported as “inactive”. With `Cc1noc(C)c1C(=O)N1CCC2(CCCN(C(=O)Nc3cccc(F)c3)C2)CC1` the AC50 was “inactive”. With `CS(=O)(=O)N1CCC2(CCN(C(c3ccccc3)c3ccccc3)CC2)CC1` the AC50 was 3.16 µM (active). In the case of `Cc1cc(NC(=O)CSc2nc3ccsc3c(=O)n2CCCCC(=O)O)no1`, the AC50 is reported as “inactive”. For `Cc1ccnc2nc(C(=O)OCC(=O)Nc3ccc4c(c3)OC(F)(F)O4)nn12`, the AC50 was “inactive”. `COc1cccc(/C=N/n2c(=S)n(C)c3cc(C)c(C)cc32)c1OC` was tested, and the AC50 was “inactive”. `CC(C)(C)NC[C@H](O)COc1cccc2[nH]c(=O)[nH]c12` was tested, and the AC50 was “inactive”. `CN(C)C(=O)c1ccc(-c2nccc(Nc3ccc(F)cc3)n2)cc1` was tested, and the AC50 was “inactive”. With `C=CCN1CCN(c2nc3ccccc3nc2C#N)CC1` the AC50 was 1.26 µM (active). In the case of `CCCCSc1ccc2nc(-c3ccc(C#N)cc3)cn2c1`, the AC50 is reported as “inactive”. In the case of `CCc1nn(C)c(-c2n[nH]c(=S)n2N)c1Cl`, the AC50 is reported as “inactive”. In the case of `COc1ccc(CNC(=O)Nc2cccs2)cc1OC`, the AC50 is reported as “inactive”. `COC(=O)c1c(-c2cc(OC)c(OC)c(OC)c2)c2ccc(OCc3ccccn3)cc2c(=O)n1-c1ccc(N)cc1` was tested, and the AC50 was “inactive”. For `CCC(C)NS(=O)(=O)c1ccc(OCC(=O)NCC2CCCO2)cc1` (centres undefined), the AC50 was “inactive”. In the case of `Cc1cc(/C=C(/C#N)C(=O)Nc2ccccc2)c(C)n1-c1cccnc1`, the AC50 is reported as “inactive”. In the case of `CNc1cc(CS(=O)c2ccccc2)nc(-c2ccccc2)n1` (centres undefined), the AC50 is reported as “inactive”. For `CC(CCc1ccccc1)NS(=O)(=O)c1ccccc1` (centres undefined), the AC50 was “inactive”. `Cc1nc2ccc(NC(=O)Nc3ccnc4cccnc34)cc2o1` was tested, and the AC50 was 10 µM (active). `N[C@H](C(=O)O)c1ccc(C(=O)O)c(O)c1` was tested, and the AC50 was “inactive”. In the case of `COc1cccc(-c2[nH]nc3c2C(c2ccc(C)o2)C(C#N)=C(N)O3)c1` (centres undefined), the AC50 is reported as “inactive”. `CCC(CC)c1nnc(NC(=O)c2cccc(S(=O)(=O)N3CCc4ccccc43)c2)s1` was tested, and the AC50 was “inactive”. `Cc1noc(C)c1-c1nccc(N(C)Cc2ccco2)n1` was tested, and the AC50 was “inactive”. Work on `C[C@H]1O[C@@H](CC(=O)O)Cc2c1c(O)c1c(O)cc(-c3cc(=O)c4c(=O)c5c(c(=O)c=4c3=O)C[C@H](CC(=O)O)O[C@@H]5C)c(O)c1c2O` yielded an activity, negative = inhibition of -3.88% [at 11.4 µM]. `CNc1nc(-c2ccccc2OC)nc2ccccc12` was tested, and the AC50 was 20 µM (active). For `CCOC(=O)c1sc(C)c(C(=O)NCC(C)(C)CN(C)C)c1N`, the AC50 was 1.78 µM (active). In the case of `CN(CCCNC(=O)C1CCN(S(=O)(=O)c2cccc3nsnc23)CC1)Cc1ccccc1`, the AC50 is reported as 5.01 µM (active). For `CCOc1ccc(NC(=O)N2CCC(C(N)=O)(N3CCCCC3)CC2)cc1`, the AC50 was “inactive”. Compound `CO[C@@H]1COC(=O)[C@H](COCc2ccccc2)NC(=O)C/C=C\[C@@H](C)[C@H](OC)COC(=O)[C@@H](C)NC(=O)C/C=C\[C@H]1C` has an activity, negative = inhibition of 0.0549% [at 11.4 µM]. With `O=C1/C(=N\O)Cc2ccccc21` the AC50 was “inactive”. For `CCCOc1ccc(Cn2c(C)nc([N+](=O)[O-])c2SCC(O)COC)cc1[N+](=O)[O-]` (centres undefined), the AC50 was 12.6 µM (active). In the case of `Clc1cccc(Cl)c1CSc1nnc(/C=C/c2ccccc2)o1`, the AC50 is reported as 28.2 µM (active). `O=C(c1cnccn1)N1CCC2(CC1)CN(Cc1nccs1)C2` was tested, and the AC50 was “inactive”. For `CCc1c(C)c(C#N)c2nc3ccccc3n2c1N1CCN(c2cc(C)ccn2)CC1`, the AC50 was “inactive”. For `CCOc1ccc(N2C(=O)CN=C2Nc2ccccc2Cl)cc1`, the AC50 was “inactive”. In the case of `CCC/C=C(\CCC)C(NS(=O)(=O)c1cccc2cccnc12)c1ccc(C(=O)OC)cc1` (centres undefined), the AC50 is reported as “inactive”. For `CCCc1nnc(NC(=O)CCC(=O)N2CCN(c3ccccn3)CC2)s1`, the AC50 was “inactive”. `COc1cc(OC)cc(C(=O)NC(=S)Nc2ccc(Cl)c(C(=O)O)c2)c1` was tested, and the AC50 was “inactive”. For `CCN(CC)CCNc1ccc(CO)c2sc3ccccc3c(=O)c12`, the AC50 was 5.01 µM (active). With `COc1ccccc1CNc1ncncc1-c1ccccc1OC` the AC50 was 10 µM (active). `CCc1c(C)sc(NC(=O)OC)c1C(N)=O` was tested, and the AC50 was “inactive”. With `COc1cccc(NC(=O)COC(=O)c2c3c(nc4ccccc24)CCC(C)C3)c1` (centres undefined) the AC50 was 7.94 µM (active). In the case of `Cc1cccc(CN2CCN(CC(=O)O)C2=O)c1`, the AC50 is reported as “inactive”. For `COC(=O)[C@@H]1CC[C@H](C)[C@@H](c2ccc(C)cc2)N1C(=O)c1ccc(/C=N\O[C@@H](C)c2cn([C@H](CO)Cc3ccccc3)nn2)cc1`, the activity, negative = inhibition was 12.4% [at 11.4 µM] and -16.1% [at 11.4 µM]. With `COc1cccc(-c2ccc3ncnc(NCCc4c[nH]c5ccc(OC)cc45)c3c2)c1` the AC50 was 2.51 µM (active). `CSc1ccc2c(c1)N(CCCN(C)C)c1ccccc1S2` was tested, and the AC50 was 0.501 µM (active). In the case of `Cc1ccc(CNC(=O)CCc2c(C)nc3ncnn3c2C)cc1`, the AC50 is reported as “inactive”. `O=C(Nc1cccc(F)c1)N1CC[C@@]2(CCCNC2)C1` was tested, and the AC50 was “inactive”. For `CC(C)=CCc1c(C)nc2ccccc2c1C(=O)O`, the AC50 was “inactive”. In the case of `CCc1ccccc1N1C(=O)c2cccc3c(N4CCOCC4)c([N+](=O)[O-])cc(c23)C1=O`, the AC50 is reported as “inactive”. `COc1ccc(-c2c(C)oc3c(CN4CCN(CCO)CC4)c(O)ccc3c2=O)cc1OC` was tested, and the AC50 was “inactive”. `CN1CCN(c2ccncc2S(=O)(=O)N2CCN(C)CC2)CC1` gave an activity, negative = inhibition of 0.642% [at 11.4 µM]. With `COc1ccc(-n2c(=O)c(-c3ccc(F)cc3)nc3cncnc32)cc1` the AC50 was “inactive”. `COc1cccc(C2=NOC(C(=O)Nc3ccc(OC)c(OC)c3)C2)c1` (centres undefined) was tested, and the AC50 was “inactive”. In the case of `COc1ccc(CC(=O)Nc2ccc(-c3noc(-c4cccc(OC)c4)n3)cc2)cc1`, the AC50 is reported as “inactive”. `C=C[C@H](N)CCC(=O)O` was tested, and the AC50 was “inactive”. For `c1csc(CNc2ncnc3ccc(-c4ccoc4)cc23)c1`, the AC50 was 15.8 µM (active). With `COC(=O)[C@@]1(Cc2ccc(F)cc2)[C@@H]2C(=CC(=O)[C@H]2CC(=O)C(=O)N(C)C)CN1C(=O)c1ccccc1` the AC50 was “inactive”. In the case of `COc1ccc(CNc2ncnc3ccc(-c4ccccc4OC)cc23)c(OC)c1`, the AC50 is reported as “inactive”. `CC(=O)OC[C@@H]1O[C@H](CCO/N=C\[C@@H](C)[C@H](OCc2ccccc2)C(C)C)C=C[C@@H]1OC(C)=O` gave an activity, negative = inhibition of -18.8% [at 11.4 µM]. `CNC(=O)[C@H](C)[C@@H]1C[C@@]1(C)[C@@H](NC(=O)OCc1ccccc1)c1ccccc1` was tested, and the AC50 was 3.16 µM (active). For `CCCCCCCCCCCCCCC[C@@H](O)[C@@H](N)CO`, the AC50 was 7.94 µM (active). `Cc1cn(CC[C@H](N)C(=O)O)c(=O)[nH]c1=O` gave an activity, negative = inhibition of -3.77% [at 11.4 µM]. `COCCCNC(=O)C1CC(=O)N(Cc2ccc(OC)cc2)C1` (centres undefined) was tested, and the AC50 was “inactive”. For `CC(=O)N1N=C(c2cccc([N+](=O)[O-])c2)OC1c1ccccc1Cl` (centres undefined), the AC50 was “inactive”. In the case of `O=C(CN1CCN(S(=O)(=O)c2ccc(Cl)cc2)CC1)Nc1ccc2c(c1)OCO2`, the AC50 is reported as 2.51 µM (active).
